The values below come from PubChem BioAssay (NCATS).

Several values for one entry are separate records, joined by “and”; a condition that tells them apart may be missing. Equal values may be shown once. Inconclusive results are not listed. Activity calls are given as the source filed them. Unless noted, calls come from the whole dose curve; as a rule, active = well fitted curve in the direction sought with a large enough effect; inconclusive = small, poorly fitted or top-dose-only effect, or another doubt; inactive = no such curve, though single readings can be large; an effect the other way counts as inactive or inconclusive.

Assay [1] deals with Cytochrome P450 2C9 (Homo sapiens) (UniProt P11712). The assay is described as follows: qHTS Assay for Inhibitors and Substrates of Cytochrome P450 2C9 (AID 883). Note: nearly all actives have a fitted effect of over 60% in size. Note: potency is the fitted concentration of half-maximal effect. Put shortly: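 Inhibition of CYP2C9 is scored as loss of luminescence, with 57uM sulphaphenazole defining 100% inhibition. Substrate Luciferin-H is used at 100uM, equal to its KM; enzyme at 10nM in 25mM KPO4, 60 min at 37C with NADPH regeneration.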
Sequence of Cytochrome P450 2C9 (Homo sapiens) (P11712 whole entry, looked up): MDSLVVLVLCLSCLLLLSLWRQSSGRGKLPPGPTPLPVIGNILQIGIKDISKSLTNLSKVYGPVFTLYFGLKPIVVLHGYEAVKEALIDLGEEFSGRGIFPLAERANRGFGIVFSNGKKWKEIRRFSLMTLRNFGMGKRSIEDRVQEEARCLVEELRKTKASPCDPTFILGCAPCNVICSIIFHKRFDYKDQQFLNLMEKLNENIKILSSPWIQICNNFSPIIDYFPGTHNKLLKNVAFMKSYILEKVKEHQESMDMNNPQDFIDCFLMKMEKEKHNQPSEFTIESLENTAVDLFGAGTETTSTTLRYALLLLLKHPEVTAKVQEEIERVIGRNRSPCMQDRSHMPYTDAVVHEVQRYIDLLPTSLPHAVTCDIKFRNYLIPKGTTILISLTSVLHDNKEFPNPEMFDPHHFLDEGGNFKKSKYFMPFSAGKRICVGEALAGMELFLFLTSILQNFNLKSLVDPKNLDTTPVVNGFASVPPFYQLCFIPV

Assay [2] can be described thus: Cell Viability - LYMP2-009 (AID 968).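 Note: cells exposed to compound for 24 h at 37 °C; 0% = DMSO alone and the full-kill end = tetraoctylammonium bromide at 92 µM; nearly all actives have a fitted effect of over 55% in size.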
A short description of assay [3]: Cell Viability - LYMP2-013 (AID 970).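 Note: cells exposed to compound for 24 h at 37 °C; 0% = DMSO only and full inhibition = tetraoctylammonium bromide control; nearly all actives have a fitted effect of over 55% in size.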 Put shortly:
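In complete culture medium, human lymphoblastoid cells were dosed for 24 hr at 37 C, with tetraoctylammonium bromide (6.4pM to 92 uM) as positive control. Viability reflects luciferase-based ATP signal; AC50 derived from concentration-response curves.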

A short description of assay [4]: Cell Viability - LYMP2-016 (AID 984).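 Note: cells exposed to compound for 24 hours at 37 °C; % is set by controls: 0 for no effect and ±100 for the full control effect; nearly all actives have a fitted effect of over 55% in size.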 The essentials: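 Acute toxicity in a Coriell human lymphoblastoid line is scored as loss of intracellular ATP over 24 h of treatment in complete medium. CellTiter-Glo signal is fitted across concentrations with the Hill equation to give AC50.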
For assay [5], the target named is Nuclear receptor ROR-gamma (Homo sapiens) (UniProt P51449). The assay is described as follows: qHTS assay for small molecule antagonists of the retinoid-related orphan receptor gamma (ROR-gamma) signaling pathway (AID 651802).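 Note: luciferase reporter luminescence driven by ROR response element; % is set by controls: 0 for no effect and ±100 for the full control effect; nearly all actives have a fitted effect of over 60% in size.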 Put shortly: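 Doxycycline-induced reporter activity in engineered CHO cells (TET-inducible ROR, RORE-LUC) was measured by luminescence after 16hr compound exposure at 37C.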
Sequence of Nuclear receptor ROR-gamma (Homo sapiens) (P51449 whole entry, looked up): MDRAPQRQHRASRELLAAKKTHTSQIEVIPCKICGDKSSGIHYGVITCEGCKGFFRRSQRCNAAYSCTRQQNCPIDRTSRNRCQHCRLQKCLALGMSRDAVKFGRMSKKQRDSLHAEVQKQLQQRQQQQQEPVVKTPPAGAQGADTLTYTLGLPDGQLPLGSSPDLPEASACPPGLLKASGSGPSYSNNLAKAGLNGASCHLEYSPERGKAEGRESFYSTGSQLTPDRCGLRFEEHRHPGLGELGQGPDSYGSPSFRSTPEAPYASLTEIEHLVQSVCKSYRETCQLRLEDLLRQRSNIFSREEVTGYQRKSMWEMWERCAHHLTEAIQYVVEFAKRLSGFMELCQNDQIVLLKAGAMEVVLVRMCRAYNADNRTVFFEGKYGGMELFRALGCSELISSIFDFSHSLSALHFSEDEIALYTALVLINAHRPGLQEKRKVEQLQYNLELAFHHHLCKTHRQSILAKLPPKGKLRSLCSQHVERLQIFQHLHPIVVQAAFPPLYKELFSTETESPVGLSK

Assay [6] is described as follows: Cell Viability - BJ (AID 421; calls by dose curve;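 note: potency is the fitted concentration of half-maximal effect; cells exposed to compound for 40 hours at 37 °C before readout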). As to conditions: BJ fibroblast viability, qHTS. The essentials:
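Cytotoxicity as drop in intracellular ATP (CellTiter-Glo, 20 min RT) after 40 hr compound exposure of BJ fibroblasts at 37 °C. Titrations scaled between DMSO and 100 uM tamoxifen, Hill-fitted for AC50.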

The target of assay [7] is Glucocorticoid receptor (Homo sapiens) (UniProt P04150). The assay is described as follows: qHTS assay for small molecule agonists of glucocorticoid receptor signaling (AID 588532; active = well fitted curve in the direction sought with a large enough effect in the signal ratio, with a control signal flat; the % refers to the signal ratio;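 note: 100% = dexamethasone at 0.1 µM and 0% = DMSO only wells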). As to conditions: HeLa MMTV-bla, beta-lactamase ratio, agonist, 18 h; stronger effect = higher value; percent of dexamethasone control, DMSO zero. Put shortly:
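Quantitative HTS using CellSensor MMTV-bla HeLa cells in charcoal/dextran-treated serum; compounds tested up to 92 uM. After 18 h at 37 C, CCF4 dye reported reporter induction.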

For assay [8], the target named is Thyroid hormone receptor beta (Homo sapiens) (UniProt P10828). The assay is described as follows: qHTS assay for small molecule agonists of thyroid hormone receptor beta signaling (AID 588545; calls by dose curve;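 note: 0% = DMSO only and 100% = 10 nM T3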). Put shortly: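 TR-UAS-bla-GripTite HEK 293 cells in medium with 2% charcoal/dextran FBS, 0.1 mM NEAA and 1 mM sodium pyruvate were treated with titrated compounds for 18 hrs at 37 C. Beta-lactamase reporter was read with CCF4 dye (ex 405, em 460/530 nm); EC50 from Hill fits.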
Sequence of Thyroid hormone receptor beta (Homo sapiens) (P10828 whole entry, looked up): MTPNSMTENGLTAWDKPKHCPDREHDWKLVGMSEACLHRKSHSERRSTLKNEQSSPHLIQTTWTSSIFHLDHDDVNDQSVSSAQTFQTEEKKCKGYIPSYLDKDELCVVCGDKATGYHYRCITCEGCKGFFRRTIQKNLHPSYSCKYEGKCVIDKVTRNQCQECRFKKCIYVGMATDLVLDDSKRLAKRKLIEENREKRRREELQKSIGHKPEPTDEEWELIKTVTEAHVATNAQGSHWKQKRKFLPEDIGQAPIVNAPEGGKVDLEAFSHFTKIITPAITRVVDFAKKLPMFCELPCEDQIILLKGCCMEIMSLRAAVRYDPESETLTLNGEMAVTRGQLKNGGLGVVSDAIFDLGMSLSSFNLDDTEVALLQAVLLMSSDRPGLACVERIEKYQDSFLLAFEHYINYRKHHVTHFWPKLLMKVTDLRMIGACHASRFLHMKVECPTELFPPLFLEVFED

The target in assay [9] is ATP-dependent 6-phosphofructokinase (Trypanosoma brucei brucei) (UniProt O15648). Description: qHTS Assay to Find Inhibitors of T. brucei phosphofructokinase: hit validation (AID 492961).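 Note: luminescence reports ADP formed as PFK phosphorylates fructose-6-phosphate with ATP; % is set by controls: 0 for no effect and ±100 for the full control effect.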 Put shortly: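 In this biochemical qHTS validation, titrated compounds were tested against 1.25 nM PFK with 0.1 mM ATP and 0.5 mM F6P. Percent activity came from controls lacking or containing enzyme.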
Sequence of ATP-dependent 6-phosphofructokinase (Trypanosoma brucei brucei) (O15648 whole entry, looked up): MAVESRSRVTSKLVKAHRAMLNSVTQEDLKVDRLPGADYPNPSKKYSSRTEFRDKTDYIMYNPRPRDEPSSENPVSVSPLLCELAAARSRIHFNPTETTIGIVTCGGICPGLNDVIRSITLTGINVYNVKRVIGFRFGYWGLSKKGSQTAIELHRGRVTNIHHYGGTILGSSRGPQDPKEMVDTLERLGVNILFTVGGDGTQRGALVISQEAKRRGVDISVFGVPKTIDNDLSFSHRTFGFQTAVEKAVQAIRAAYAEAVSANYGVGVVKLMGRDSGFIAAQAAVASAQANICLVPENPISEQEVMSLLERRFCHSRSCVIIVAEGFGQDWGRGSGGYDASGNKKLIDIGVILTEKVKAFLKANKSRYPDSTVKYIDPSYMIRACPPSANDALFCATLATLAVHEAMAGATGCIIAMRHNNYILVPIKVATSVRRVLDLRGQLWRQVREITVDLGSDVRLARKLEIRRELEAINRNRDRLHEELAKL

Assay [10] in a line: qHTS profiling for inhibitors of Plasmodium falciparum proliferation (AID 504749).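 Note: 0% = DMSO vehicle and full inhibition = artemisinin control; nearly all actives have a fitted effect of over 60% in size.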 The note with it: P. falciparum in erythrocytes, SYBR Green DNA, 72 h, at 28.7 µM (top of the series). Put shortly:
(§1)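 In a 72 h erythrocytic culture (37 C, humidified, 5% CO2) at 2.5% hematocrit and 0.3% starting parasitemia, compounds were tested; SYBR Green I in detergent lysis buffer stained parasite DNA overnight.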

A further assay deals with CP192. The description is as above. The note with it: P. falciparum in erythrocytes, SYBR Green DNA, 72 h; series mostly up to 28.7 µM. Put shortly:
as §1

For another assay, the system named is CP194. The description is as above. The note with it: P. falciparum in erythrocytes, SYBR Green DNA, 72 h; series mostly up to 28.7 µM. Put shortly: as §1
The test system of a further assay is CP201. Described as above. As to conditions: P. falciparum in erythrocytes, SYBR Green DNA, 72 h; series mostly up to 28.7 µM. Put shortly: as §1
Another assay relates to CP291. The description is as above. As to conditions: P. falciparum in erythrocytes, SYBR Green DNA, 72 h; series mostly up to 28.7 µM. Put shortly: as §1
In a further assay the test system is W2. The description is as above. As to conditions: P. falciparum in erythrocytes, SYBR Green DNA, 72 h; series mostly up to 28.7 µM. The essentials: as §1
The nature of assay [11]: qHTS assay for small molecule antagonists of peroxisome proliferator-activated receptor delta signaling (AID 588535; active = well fitted inhibition curve with a large enough effect in the signal ratio, with a control signal flat, not every such curve was filed as active; the % refers to the signal ratio;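 for max response: cells co-treated with a PPAR-delta agonist as stimulator during compound exposure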). As to conditions: HEK293T PPARd-UAS-bla, beta-lactamase FRET ratio, 18 h; 460 nm channel. The essentials:
(§2)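 Antagonist-mode qHTS using GeneBLAzer PPAR-delta-UAS-bla HEK293T cells; compound exposure 18 hrs at 37 C over a titration. Ratiometric CCF4 fluorescence at 460/530 nm; concentration-response points fitted to the Hill equation.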

Assay [12] deals with Peroxisome proliferator-activated receptor delta (Homo sapiens) (UniProt Q03181). The description is as above. Put shortly:
as §2

Assay [13] can be described thus: qHTS assay for cell viability of HEK293 cells (AID 743288). Note: % is set by controls: 0 for no effect and ±100 for the full control effect; nearly all actives have a fitted effect of over 50% in size. The note with it: ATP luminescence (CellTiter-Glo), 18 h; max response: stronger effect = lower value. Put shortly: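 Quantitative high-throughput screen: compounds were pinned onto parental HEK293 cells (2,000 per well) after a minimum 5 h settling at 37 C, incubated 18 h at 37 C, and intracellular ATP measured by luciferase luminescence.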

Assay [14] is described as follows: qHTS assay to identify small molecules that stimulate interleukin-8 (IL-8) secretion (AID 651758; active = well fitted activation curve with a large enough effect in the signal ratio; the % refers to the signal ratio; note: potency is the fitted concentration of half-maximal effect; for activation: 0% is about no effect). Put shortly: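 Secreted IL-8 measured homogeneously by TR-FRET (two labelled anti-IL-8 antibodies, 1-3 h at room temperature) after a 16 h, 37 C compound treatment of THP-1 cells at 2000 cells/well.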
A short description of assay [15]: qHTS Assay for Identification of Small Molecule Agonists for Hypoxia Response Element Signaling Pathway (AID 914; active = well fitted activation curve with a large enough effect in the signal ratio, with a control signal flat, not every such curve was filed as active; the % refers to the signal ratio; note: % of control where 0% means no effect). As to conditions: ME-180 (cervical carcinoma) HRE-bla reporter, beta-lactamase ratio, CoCl2, 17 h; activation: stronger effect = higher value. The essentials:
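HRE-bla ME-180 assay for agonist-like enhancement of an EC50 CoCl2 stimulus: 17 h at 37 degrees Celsius, CCF4 for 2.5 h, ratiometric 460/530 nm signal converted to %Activity and fitted to AC50.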

Sequence of Glucocorticoid receptor (Homo sapiens) (P04150 whole entry, looked up): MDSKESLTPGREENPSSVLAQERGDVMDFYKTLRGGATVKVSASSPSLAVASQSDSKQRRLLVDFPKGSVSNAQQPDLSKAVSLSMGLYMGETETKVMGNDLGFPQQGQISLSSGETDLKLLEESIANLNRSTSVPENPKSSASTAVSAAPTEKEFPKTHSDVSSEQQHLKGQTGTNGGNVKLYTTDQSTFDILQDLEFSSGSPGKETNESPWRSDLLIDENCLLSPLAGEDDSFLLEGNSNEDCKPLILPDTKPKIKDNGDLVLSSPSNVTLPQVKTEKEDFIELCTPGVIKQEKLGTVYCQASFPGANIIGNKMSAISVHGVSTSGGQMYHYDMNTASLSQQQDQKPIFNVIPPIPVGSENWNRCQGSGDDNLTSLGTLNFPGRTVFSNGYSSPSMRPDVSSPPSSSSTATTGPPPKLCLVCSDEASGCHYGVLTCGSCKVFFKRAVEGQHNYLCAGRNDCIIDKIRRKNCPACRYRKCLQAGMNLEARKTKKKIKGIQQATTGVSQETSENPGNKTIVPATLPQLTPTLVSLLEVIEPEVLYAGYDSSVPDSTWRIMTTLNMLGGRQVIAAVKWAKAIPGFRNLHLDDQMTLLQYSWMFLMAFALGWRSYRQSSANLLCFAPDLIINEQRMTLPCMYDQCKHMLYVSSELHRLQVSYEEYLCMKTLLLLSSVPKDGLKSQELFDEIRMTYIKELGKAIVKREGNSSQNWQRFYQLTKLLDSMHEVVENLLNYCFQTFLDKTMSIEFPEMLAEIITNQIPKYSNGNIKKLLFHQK
Sequence of Peroxisome proliferator-activated receptor delta (Homo sapiens) (Q03181 whole entry, looked up): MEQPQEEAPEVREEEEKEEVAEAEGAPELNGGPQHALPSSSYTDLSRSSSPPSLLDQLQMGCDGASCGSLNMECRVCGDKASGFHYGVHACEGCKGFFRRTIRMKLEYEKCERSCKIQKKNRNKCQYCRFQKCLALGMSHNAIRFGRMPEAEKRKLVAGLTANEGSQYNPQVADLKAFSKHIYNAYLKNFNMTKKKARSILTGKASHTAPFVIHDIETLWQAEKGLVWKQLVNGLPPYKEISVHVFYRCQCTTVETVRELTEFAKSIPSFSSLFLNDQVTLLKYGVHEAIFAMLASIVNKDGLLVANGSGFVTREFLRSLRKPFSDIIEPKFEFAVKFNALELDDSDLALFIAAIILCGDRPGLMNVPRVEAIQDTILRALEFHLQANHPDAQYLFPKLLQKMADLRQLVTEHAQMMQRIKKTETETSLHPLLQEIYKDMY

As to `COc1ccc(-c2nc3cnc(Oc4cccc(Cl)c4)nc3n(C[C@H]3CCCO3)c2=O)cc1`, the Potency in assay [1] was 5.01 µM (active).
Consider `O=C(O)c1ccccc1`, for which the Potency result in assay [2], in assay [3], in [4] and in assay [5] was “inactive” each time.
On to `CCCCCCCCCCCCCC(=O)O`, for which the Potency in assay [6] is > 92 µM (inactive). Further, in assay [7], the activation is -3.49% (inactive) and -3.58% (inactive). Moreover, the molecule was classed as inactive in [8].
Regarding `CC(=O)OC1CC2CCC1(C)C2(C)C` (stereo unspecified), the result in assay [9] was inactive. The activity, negative = inhibition was 6.76% (inactive) in assay [10] (parasite line A) and 13.6% (inactive) in assay [10] (parasite line B). Also, the Potency entry in the assay with CP192, in the assay on CP194, in the assay on CP201, in the assay with CP291 and in the assay with W2 was “inactive” each time.
For the molecule `C=CC(C)(CCC=C(C)C)OC(C)=O` (stereo unspecified), the max response in assay [11] was -1.31%. For the same molecule, the Potency result in [12] was “inactive”.
In the case of `COc1cc(/C=C/c2ccccc2)oc(=O)c1`, the activation in assay [7] was 1.13% (inactive). In assay [11], the max response is -19.2%. The Potency entry in assay [12] is “inactive”. Also, the outcome in assay [8] was inactive.
As for `CC1=C2[C@H](/C=C(\C)C(=O)O)CC[C@@H](C)[C@H]2CC1`, in assay [6], the Potency was > 92 µM (inactive). The Potency entry in assay [2] and in assay [3] was “inactive” each time. The max response in [13] is 5.67% (inactive).
On to `COc1ccc(/C=C/c2cc(OC)cc(=O)o2)cc1`, for which the Potency entry in assay [2] and in assay [4] was “inactive” each time. In addition, in [8], the molecule was called inactive. For the same molecule, the Potency in assay [14] is 66.8 µM (active). Further, the max response in assay [13] was -19.9% (inactive).
Take `CN(C)C(=O)c1ccc(-c2ccc3ncnc(Nc4ccc(F)cc4)c3c2)cc1`: the activation in [15] was 7.84% (inactive).
For the molecule `C=C(C)C1CC=C(C)C(O)C1` (stereo unspecified), the Potency entry in [3] and in assay [5] was “inactive” each time. Further, in assay [7], the activation was 0.682% (inactive). The max response in assay [13] was 0.258% (inactive).
For the molecule `O=c1cc(-c2ccc(O)c(O)c2)oc2cc(O[C@@H]3O[C@@H](CO)[C@@H](O)[C@@H](O)[C@H]3O)cc(O)c12`, the Potency result in assay [1] is “inactive”.
Regarding `C=CCc1ccc(OC)c(OC)c1`, the Potency result in assay [2], in assay [3], in assay [4], in [12] and in assay [14] was “inactive” each time. Besides, in [7], the activation was -12.3% (inactive). In addition, the max response in [11] was 10.2% and -6.71%. Further, the result in assay [8] was inactive.
For `CN(C)c1nc(-c2cccc(NS(C)(=O)=O)c2)nc2ccccc12`, in assay [15], the activation is 22.5% (inactive).
With `COc1ccccc1CNc1nc(-c2ccc(C(=O)N(C)C)cc2)nc2ccccc12`, the activation in assay [15] was 25.3% (inactive).
As for `CCCCCCCCCCCC(=O)O`, in [6], the Potency is > 92 µM (inactive). The max response is 12.5% in assay [11]; -8.75% (inactive) and -7.33% (inactive) in assay [13]. Besides, in assay [12], the Potency result was “inactive”.
